± gives the standard deviation.
Tested on: MILI (PIWIL2) piRISC loaded with L1MC piRNA (26 nt);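 also: 1 nM active piRISC with 0.1 nM target library at 33 °C single turnover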
Test: pre-steady-state target cleavage rate (min^-1); guide: L1MC piRNA 5'p-UAACUAAAUACUAUGCAAGCUGUAGG; higher = faster piRNA-guided slicing of the target
Conditions: auxiliary factor: 500 nM mouse GTSF1
Procedure, shortened: (§1)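 For Cleave-'n-Seq, a transcribed, DNA-blocked target RNA library […] met 1 nM active affinity-purified piRISC with one synthetic guide at 33 °C for 0–8 or 0–960 min in HEPES–potassium acetate buffer, with or without 500 nM GTSF1 partner protein. Uncleaved targets were sequenced and normalised to depth and weakly complementary targets, with three trials pooled and k3 capped at 0.0001 min^-1. A burst-and-steady-state fit supplied the pre-steady-state cleavage rate.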

| Sequence | pre-steady-state target cleavage rate |
| --- | --- |
| UCCUGCUACAGCAAGCAUAGUAUUUAGUUA | 0.325 ± 0.022 |
| UCCUGGAACAGCUUGCAUAGUAUUUGAGUUA | 0.209 ± 0.035 |
| UCCUCCUACAGGCUUGCAUAGUAUUUAGUUA | 0.268 ± 0.019 |
| UCCUGGAUGUCCUUGCAUAGUAUUUAAGUUA | 0.173 ± 0.023 |
| UCCUGCUACACCAUGCAUAGUAUUUAGUUA | 0.223 ± 0.015 |
| UCCUGGUACAGCUUCGCAUAGUAUUUAGUUA | 0.274 ± 0.021 |
| UCCUGCUACAGCUUGCAUAGUAUUUAGGUUA | 0.265 ± 0.042 |
| UCCUGGAUGAGCUUGCAUAGUACUUAGUUA | 0.127 ± 0.018 |
| UCCUGGAACAGCUUGCAUAGUAUUUAGUCA | 0.224 ± 0.024 |
| UCCUGCUUCAGCUAGCAUAGUAUUUAGUUA | 0.322 ± 0.02 |
| UCCUGGUACGCUUGCAUAGUAUUUAGUUA | 0.222 ± 0.034 |
| UCCUGGAUGAGCUUGCAUAGUAUUAAGUUA | 0.194 ± 0.029 |
| UCCUCCUACAGCUUGCAAUGUAUUUAGUUA | 0.101 ± 0.015 |
| UCCUGGUACAGCUUGCAUAGUAUGUUAGUUA | 0.184 ± 0.03 |
| UCCUGCUACAGCUUGGUUAGUAUUUAGUUA | 0.262 ± 0.015 |
| UCCUGGAACAGCUGCAUAGUAUUUAGUUA | 0.279 ± 0.021 |

Same assay, conditions: auxiliary factor: none (no GTSF1)

| Sequence | pre-steady-state target cleavage rate |
| --- | --- |
| UCCUGGAACAGCUUGCGUAGUAUUUAGUUA | 0.00716 ± 0.0018 |
| UCCUGGUACAGCAUGCAUAGUAUUUAGUUA | 0.0158 ± 0.004 |
| UCCUGCUUCAGCUUGGAUAGUAUUUAGUUA | 0.0068 ± 0.002 |
| UCCUGGAUGUCGACGCAUAGUAUUUAGUUA | 0.00381 ± 0.0021 |
| UCCUGGAACAGCUUGCAUAGUAUUUAGUUA [g2:g23:cont:t1A] | 0.0103 ± 0.0024 |
| UCCUGGAUGAGCUUGCAUAGUAUGUUAGUUA | 0.0093 ± 0.0029 |
| UCCUCCUACAGCUUGCUUAGUAUUUUGUUA | 0.0026 ± 0.0026 |
| UCCUGGUACAGCAUGCAUAGUAUUAAGUUA | 0.0046 ± 0.003 |
| UCCUGGUACAGCUUGCAUAGUAUUUAGUAA | 0.00667 ± 0.0024 |
| UCCUCCUACAGCUUGCAAAGUAUUUAGUUA | 0.00717 ± 0.0022 |
| UCCUGCUACAGCUUGCAUAGUAUAUUAGUUA | 0.00735 ± 0.0029 |
| UCCUGGAUGAGCUUGCACAGUAUUUAGUUA | 0.00869 ± 0.0031 |
| UCCUCCUACAGGUAGCAUAGUAUUUAGUUA | 0.00904 ± 0.0021 |
| UCCUGGAUGAGCUUGGAUAGUAUUUAGUUA | 0.00612 ± 0.0024 |
| UCCUGCUACAGUUGCAUAGUAUUUAGUUA | 0.0103 ± 0.0022 |
| UCCUGCAACAGCUUGCAUAGUUUUUAGUUA | 0.00354 ± 0.0029 |
| UCCUCCUACGAGCUUGCAUAGUAUUUAGUUA | 0.00585 ± 0.0022 |
| UCCUCCUACAGCUUGCAUAGUAUUUUCUAA | 0.00357 ± 0.0031 |
| UCCUGGAUGAGCUUGCAUAGUUUUUAGUUA | 0.00471 ± 0.0024 |
| UCCUGCUACAGGUUGCAAAGUAUUUAGUUA | 0.00965 ± 0.0025 |

| Sequence | pre-steady-state target cleavage rate |
| --- | --- |
| UCCUGGAACAGCAUUGCAUAGUAUUUAGUUA | 0.00862 ± 0.0022 |
| UCCUGCUUCAGCUUGCAAAGUAUUUAGUUA | 0.00828 ± 0.0015 |
| UCCUGGAUGUGCUUGUAUAGUAUUUAGUUA | 0.0136 ± 0.004 |
| UCCUCCUACAGCUUGCAUAGUAUAUAGUUA | 0.00534 ± 0.0019 |
| UCCUGCUACAGCAAGCAUAGUAUUUAGUUA | 0.00524 ± 0.0031 |
| UCCUGGAACAGCUUGCAUAGUAUUUGAGUUA | 0.00299 ± 0.003 |
| UCCUCCUACAGGCUUGCAUAGUAUUUAGUUA | 0.00802 ± 0.0025 |
| UCCUGGAUGUCCUUGCAUAGUAUUUAAGUUA | 0.00879 ± 0.0027 |
| UCCUGCUACACCAUGCAUAGUAUUUAGUUA | 0.00794 ± 0.0027 |
| UCCUGGUACAGCUUCGCAUAGUAUUUAGUUA | 0.0125 ± 0.0035 |
| UCCUGCUACAGCUUGCAUAGUAUUUAGGUUA | 0.00346 ± 0.0028 |
| UCCUGGAUGAGCUUGCAUAGUACUUAGUUA | 0.00646 ± 0.0022 |
| UCCUGGAACAGCUUGCAUAGUAUUUAGUCA | 0.00732 ± 0.0022 |
| UCCUGCUUCAGCUAGCAUAGUAUUUAGUUA | 0.00715 ± 0.0018 |
| UCCUGGUACGCUUGCAUAGUAUUUAGUUA | 0.0143 ± 0.0047 |
| UCCUGGAUGAGCUUGCAUAGUAUUAAGUUA | 0.00479 ± 0.0019 |
| UCCUCCUACAGCUUGCAAUGUAUUUAGUUA | 0.00693 ± 0.0023 |
| UCCUGGUACAGCUUGCAUAGUAUGUUAGUUA | 0.00462 ± 0.0027 |
| UCCUGCUACAGCUUGGUUAGUAUUUAGUUA | 0.0061 ± 0.002 |
| UCCUGGAACAGCUGCAUAGUAUUUAGUUA | 0.0069 ± 0.0026 |

Tested on: EfPiwi piRISC loaded with L1MC piRNA (26 nt)
Test: pre-steady-state target cleavage rate (min^-1); auxiliary factor: 500 nM Ephydatia muelleri Gtsf1; guide: L1MC piRNA 5'p-UAACUAAAUACUAUGCAAGCUGUAGG; MIWI and MILI are mouse PIWI proteins and EfPiwi is from a freshwater sponge; tags in brackets are library labels; higher = faster piRNA-guided slicing of the target
Conditions: not given
Procedure, shortened: as §1

| Sequence | pre-steady-state target cleavage rate |
| --- | --- |
| UCCUGGAACAGCUUGCGUAGUAUUUAGUUA | 0.00807 ± 0.0034 |
| UCCUGGUACAGCAUGCAUAGUAUUUAGUUA | 0.0111 ± 0.0041 |
| UCCUGCUUCAGCUUGGAUAGUAUUUAGUUA | 0.0331 ± 0.007 |
| UCCUGGAUGUCGACGCAUAGUAUUUAGUUA | 0.00545 ± 0.0032 |
| UCCUGGAACAGCUUGCAUAGUAUUUAGUUA [g2:g23:cont:t1A] | 0.0806 ± 0.018 |
| UCCUGGAUGAGCUUGCAUAGUAUGUUAGUUA | 0.00879 ± 0.0036 |
| UCCUCCUACAGCUUGCUUAGUAUUUUGUUA | 0.00532 ± 0.0028 |
| UCCUGGUACAGCAUGCAUAGUAUUAAGUUA | 0.00442 ± 0.002 |
| UCCUGGUACAGCUUGCAUAGUAUUUAGUAA | 0.0108 ± 0.0041 |
| UCCUCCUACAGCUUGCAAAGUAUUUAGUUA | 0.0392 ± 0.012 |
| UCCUGCUACAGCUUGCAUAGUAUAUUAGUUA | 0.0185 ± 0.0079 |
| UCCUGGAUGAGCUUGCACAGUAUUUAGUUA | 0.0152 ± 0.0046 |
| UCCUCCUACAGGUAGCAUAGUAUUUAGUUA | 0.0265 ± 0.006 |
| UCCUGGAUGAGCUUGGAUAGUAUUUAGUUA | 0.0043 ± 0.0033 |
| UCCUGCUACAGUUGCAUAGUAUUUAGUUA | 0.0766 ± 0.022 |
| UCCUGCAACAGCUUGCAUAGUUUUUAGUUA | 0.00727 ± 0.0019 |
| UCCUCCUACGAGCUUGCAUAGUAUUUAGUUA | 0.0144 ± 0.0051 |
| UCCUCCUACAGCUUGCAUAGUAUUUUCUAA | 0.00565 ± 0.0036 |
| UCCUGGAUGAGCUUGCAUAGUUUUUAGUUA | 0.00485 ± 0.002 |
| UCCUGCUACAGGUUGCAAAGUAUUUAGUUA | 0.0385 ± 0.0096 |

| Sequence | pre-steady-state target cleavage rate |
| --- | --- |
| UCCUGGAACAGCAUUGCAUAGUAUUUAGUUA | 0.015 ± 0.0044 |
| UCCUGCUUCAGCUUGCAAAGUAUUUAGUUA | 0.0683 ± 0.018 |
| UCCUGGAUGUGCUUGUAUAGUAUUUAGUUA | 0.0218 ± 0.0071 |
| UCCUCCUACAGCUUGCAUAGUAUAUAGUUA | 0.00814 ± 0.0038 |
| UCCUGCUACAGCAAGCAUAGUAUUUAGUUA | 0.0176 ± 0.0059 |
| UCCUGGAACAGCUUGCAUAGUAUUUGAGUUA | 0.00552 ± 0.0019 |
| UCCUCCUACAGGCUUGCAUAGUAUUUAGUUA | 0.0234 ± 0.0078 |
| UCCUGGAUGUCCUUGCAUAGUAUUUAAGUUA | 0.0217 ± 0.0093 |
| UCCUGCUACACCAUGCAUAGUAUUUAGUUA | 0.00582 ± 0.003 |
| UCCUGGUACAGCUUCGCAUAGUAUUUAGUUA | 0.038 ± 0.0086 |
| UCCUGCUACAGCUUGCAUAGUAUUUAGGUUA | 0.00526 ± 0.0014 |
| UCCUGGAUGAGCUUGCAUAGUACUUAGUUA | 0.0106 ± 0.0037 |
| UCCUGGAACAGCUUGCAUAGUAUUUAGUCA | 0.0042 ± 0.0024 |
| UCCUGCUUCAGCUAGCAUAGUAUUUAGUUA | 0.0566 ± 0.015 |
| UCCUGGUACGCUUGCAUAGUAUUUAGUUA | 0.00582 ± 0.0027 |
| UCCUGGAUGAGCUUGCAUAGUAUUAAGUUA | 0.00469 ± 0.0021 |
| UCCUCCUACAGCUUGCAAUGUAUUUAGUUA | 0.0107 ± 0.0042 |
| UCCUGGUACAGCUUGCAUAGUAUGUUAGUUA | 0.00488 ± 0.0028 |
| UCCUGCUACAGCUUGGUUAGUAUUUAGUUA | 0.0105 ± 0.0033 |
| UCCUGGAACAGCUGCAUAGUAUUUAGUUA | 0.0362 ± 0.0095 |

Source: the supplement of paper PMC10338343
